Out of some 320,000 compounds screened, about 2,800 (0.88%) were called active.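 Rule for the calls: active = inhibition above the mean inhibition of all tested compounds plus 3 SD, computed separately for each screening campaign (cut at about 15% in these data); inactive = the rest.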 Only a selection was taken, and actives are over-represented in it overall.
target: Serine/threonine-protein phosphatase PP1-alpha catalytic subunit (Homo sapiens) (UniProt P62136); experiment: PP1-alpha phosphatase inhibitors, primary screen, counter-screen for PP5 inhibitor project, biochemical, fluorescence, OMFP substrate, single point (AID 2235); settings: purified PP1alpha, at 6.7 µM, stronger effect = higher value
Sequence (P62136 whole entry, looked up): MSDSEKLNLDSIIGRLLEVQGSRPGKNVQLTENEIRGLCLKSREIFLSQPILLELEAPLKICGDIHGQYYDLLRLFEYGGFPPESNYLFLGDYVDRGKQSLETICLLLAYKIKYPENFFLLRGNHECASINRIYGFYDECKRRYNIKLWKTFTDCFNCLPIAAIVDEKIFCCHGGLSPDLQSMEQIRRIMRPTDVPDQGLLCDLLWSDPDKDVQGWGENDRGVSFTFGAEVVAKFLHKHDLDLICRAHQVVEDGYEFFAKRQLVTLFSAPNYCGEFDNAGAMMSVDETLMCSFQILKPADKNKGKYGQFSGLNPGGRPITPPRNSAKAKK

SMILES	inhibition
COC(=O)C1=C(c2cc3ccccc3o2)C[C@@H]2CC[C@H]1N2C(=O)NC1CCCCC1	-1% (inactive)
CC(=O)Nc1ccc(C(=O)C(Cc2ccccc2)N(C)C)cc1 (stereo not given)	-0.99% (inactive)
Cc1ccc(C2CN(C)CC2C(=O)c2ccc(F)cc2)cc1 (stereo not given)	-2.93% (inactive)
O=c1[nH]c(CN2CC=C(c3ccccc3)CC2)nc2scc(-c3cccs3)c12	18.9% (active)
Cc1ccc(P(=S)(c2ccc(C)o2)N2CCOCC2)o1	3.58% (inactive)
CNC(=O)Nc1ccc(C(O)(C(=O)OC)C(F)(F)F)cc1 (stereo not given)	1.95% (inactive)
Cc1ccc(-c2nn(CCC#N)cc2C(=O)O)cc1C	0.33% (inactive)
CCOP(=O)(OCC)C(NC(=O)c1ccc(OC)cc1)C(Cl)(Cl)Cl (stereo not given)	0.9% (inactive)
CC(C)Nc1nc(Cl)nc(NC(C)C)n1	-5.49% (inactive)
COCc1cc(OC(=O)N(C)C)nc(-c2ccc(C)c(Cl)c2)n1	-1.37% (inactive)
COC(=O)C1=C(c2cccc(OCc3ccccc3)c2)C[C@@H]2CC[C@H]1N2C(=O)NNCc1ccccc1	7.24% (inactive)
Cc1ccc(Cn2c(C)c3cnn(CC(=O)N4CCC5(CC4)OCCO5)c(=O)c3c2C)cc1	10.3% (inactive)
O=C(O)c1ccccc1NC(=O)C1C2CCC(O2)C1C(=O)O (stereo not given)	33.1% (active)
CCOP(=O)(OCC)C(NC(=O)c1ccc(C)cc1)C(Cl)(Cl)Cl (stereo not given)	-1.96% (inactive)
CCOP(=O)(OCC)C(O)c1ccc(OC)cc1OC (stereo not given)	47.2% (active)

Source: PubChem BioAssay AID2235 (The Scripps Research Institute Molecular Screening Center, 2010)
